Results on eight molecules are retold here after PubChem BioAssay (EPA / NIEHS).

Assay [1] addresses Nuclear respiratory factor 1 (Homo sapiens) (UniProt Q16656). Put plainly: ATG_NRF1_CIS: Attagene CIS-FACTORIAL HepG2 Assay for human Nuclear Respiratory Factor 1 (NRF1) Orphan Gene (AID 2282987). Particulars: HepG2 NRF1 cis-element reporter, Attagene multiplex; actives raise or lower the signal. An outline of the steps:
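Endogenous factor activity was captured via cis-element-driven reporter transcripts in HepG2 cells. Following 24 h chemical treatment, transcripts were quantified by RT-PCR and capillary electrophoresis.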

Assay [2] can be described thus: ATG_NFI_CIS: Attagene CIS-FACTORIAL HepG2 Assay for human Nuclear Factor I (NFI) (AID 2282989). Particulars: HepG2 cis-regulatory reporter, NFI response element transcription; actives raise or lower the signal. Summed up:
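HepG2, transient MRTU, 24 h exposure; RNA→cDNA→PCR→FAM label→HpaI→CE fluorescence. Bidirectional fit, DMSO = baseline.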

Assay [3] has as its target Myc proto-oncogene protein (Homo sapiens) (UniProt P01106). Description: ATG_Myc_CIS: Attagene CIS-FACTORIAL HepG2 Assay for human Myelocytomatosis (Myc) Proto-Oncogene Transcription Factor (AID 2282990). Particulars: HepG2, Attagene cis-reporter transcription factor activity; actives raise or lower the signal. An outline of the steps:
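HepG2, transient MRTU transfection (cis promoters, endogenous TFs); 24 h dosing; TriZol RNA → oligo(dT) RT → PCR → 6-FAM primer extension → HpaI cut → CE. Bidirectional fit vs DMSO.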

Assay [4] can be described thus: ATG_NF_kB_CIS: Attagene CIS-FACTORIAL HepG2 Assay for human Nuclear Factor Kappa B (NF-kB) (AID 2282991). The note with it: HepG2 Attagene cis-factorial NF-kB reporter mRNA; actives raise or lower the signal. An outline of the steps: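 After 24 h compound incubation, transfected HepG2 cells yield total RNA; reporter cDNA is PCR-amplified, end-labelled with 6-FAM, HpaI-digested and analysed on a genetic analyser. Endogenous factor activity, DMSO-referenced bidirectional fit.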

The nature of assay [5]: ATG_NRF2_ARE_CIS: Attagene CIS-FACTORIAL HepG2 Assay for human Nuclear Factor Erythroid 2 Related Factor 2 (NFR2) response to Antioxidant Response Elements (ARE) (AID 2282992).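 On AC50: reporter mRNA level measured by RT-PCR and capillary electrophoresis fluorescence.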 Particulars: HepG2 Attagene ARE/NRF2 reporter, transcription factor activity; actives raise or lower the signal. An outline of the steps:
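Cis-factorial assay: transfected HepG2 reporter library, 24 h dosing, mRNA readout via RT-PCR/CE; DMSO-referenced bidirectional analysis.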

A short description of assay [6]: ATG_Oct_MLP_CIS: Attagene CIS-FACTORIAL HepG2 Assay for human Octamer-Binding Transcription Factor (Oct) (AID 2282993). Particulars: HepG2 Attagene cis-factorial Oct reporter, mRNA; actives raise or lower the signal. Summed up: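 Multiplexed cis-reporter assay in human liver HepG2 cells, 24 h incubation. Reporter RNA amplified and labelled, then resolved by capillary electrophoresis; DMSO serves as negative control and baseline.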

The target of assay [7] is Cellular tumor antigen p53 (Homo sapiens) (UniProt P04637). Put plainly: ATG_p53_CIS: Attagene CIS-FACTORIAL HepG2 Assay for human p53 Transcription Factor (AID 2282994). Particulars: HepG2 p53 cis-element reporter, Attagene mRNA; actives raise or lower the signal. An outline of the steps: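 Using HepG2 hepatoma cells carrying cis-acting multiplexed reporters, mRNA induction is detected after a 24 h exposure. Gain- and loss-of-signal responses are fitted relative to DMSO-treated cells.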
Chain of Cellular tumor antigen p53 (Homo sapiens) (P04637 whole entry, looked up): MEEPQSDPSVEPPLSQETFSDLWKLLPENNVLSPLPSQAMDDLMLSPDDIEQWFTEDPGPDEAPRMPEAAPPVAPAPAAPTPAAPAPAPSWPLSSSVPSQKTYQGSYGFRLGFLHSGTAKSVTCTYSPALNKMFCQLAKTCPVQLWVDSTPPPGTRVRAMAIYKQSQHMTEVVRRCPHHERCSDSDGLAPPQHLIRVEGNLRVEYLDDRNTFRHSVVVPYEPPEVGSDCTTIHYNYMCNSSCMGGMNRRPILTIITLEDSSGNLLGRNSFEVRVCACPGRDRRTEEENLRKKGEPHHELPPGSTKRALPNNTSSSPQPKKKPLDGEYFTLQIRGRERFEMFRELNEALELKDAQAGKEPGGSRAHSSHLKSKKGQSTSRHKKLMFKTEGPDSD

Assay [8] can be described thus: BSK_3C_TissueFactor: BioMAP Diversity Plus: 3C Assay for Tissue Factor Biomarker Activity (AID 2282997). The note with it: BioMAP 3C HUVEC, tissue factor biomarker readout; actives raise or lower the signal. An outline of the steps: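 Human vascular primary cells (umbilical vein endothelium) received test chemical; Tissue Factor was determined by ELISA at 24 h, and both gain and loss of signal versus DMSO were fitted.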

The nature of assay [9]: BSK_3C_uPAR: BioMAP Diversity Plus: 3C Assay for Urokinase-type plasminogen activator receptor (uPAR) Biomarker Activity (AID 2282998). The note with it: BioMAP 3C HUVEC, uPAR biomarker ELISA; actives raise or lower the signal. Summed up:
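Dose primary human umbilical vein endothelial cells, incubate 24 h, measure cell-surface uPAR by ELISA, then fit the signal in both directions against the DMSO negative control.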

Assay [10] can be described thus: BSK_3C_VCAM1: BioMAP Diversity Plus: 3C Assay for Vascular cell adhesion molecule 1 (VCAM1) Biomarker Activity (AID 2282999). The note with it: BioMAP 3C HUVEC, VCAM1 ELISA, cytokine-stimulated; actives raise or lower the signal. Summed up: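 Endothelial cells from human umbilical vein are treated with test chemical. At 24 h, VCAM-1 is measured by ELISA, and responses in either direction are fitted relative to DMSO.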
In general terms: An ELISA detects its analyte on a solid surface through an enzyme-linked reagent.

Assay [11] addresses human Peroxisome Proliferator-activated Receptor alpha (PPARa), PPARA (gene 5465) (UniProt Q07869). Description: ATG_PPARa_TRANS: Attagene TRANS-FACTORIAL HepG2 Assay for human Peroxisome Proliferator-activated Receptor alpha (PPARa) (AID 2283001; active means hit-call score of the fitted dose curve at least 0.9, where 1 is the maximum;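 on AC50: potency for gain of reporter signal over DMSO so agonist or activator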). Summed up:
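Reporter transcripts from GAL4-UAS units in transfected HepG2 were quantified 24 h after dosing. Detection used reverse transcription, PCR, fluorescent primer extension and capillary electrophoresis, with DMSO as baseline.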

Assay [12] deals with human Peroxisome Proliferator-activated Receptor delta (PPARd), PPARD (gene 5467) (UniProt Q03181). Description: ATG_PPARd_TRANS: Attagene TRANS-FACTORIAL HepG2 Assay for human Peroxisome Proliferator-activated Receptor delta (PPARd) (AID 2283002; active means hit-call score of the fitted dose curve at least 0.9, where 1 is the maximum). An outline of the steps: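 Transient HepG2 transfection (multiple GAL4-UAS RTUs, chimeric receptor-Gal4); 24 h dosing; total RNA → oligo(dT) RT → PCR → 6-FAM primer extension → HpaI cut → CE. Positive direction vs DMSO.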
Chain of human Peroxisome Proliferator-activated Receptor delta (PPARd), PPARD (gene 5467) (Q03181 whole entry, looked up, the tested form may be a part): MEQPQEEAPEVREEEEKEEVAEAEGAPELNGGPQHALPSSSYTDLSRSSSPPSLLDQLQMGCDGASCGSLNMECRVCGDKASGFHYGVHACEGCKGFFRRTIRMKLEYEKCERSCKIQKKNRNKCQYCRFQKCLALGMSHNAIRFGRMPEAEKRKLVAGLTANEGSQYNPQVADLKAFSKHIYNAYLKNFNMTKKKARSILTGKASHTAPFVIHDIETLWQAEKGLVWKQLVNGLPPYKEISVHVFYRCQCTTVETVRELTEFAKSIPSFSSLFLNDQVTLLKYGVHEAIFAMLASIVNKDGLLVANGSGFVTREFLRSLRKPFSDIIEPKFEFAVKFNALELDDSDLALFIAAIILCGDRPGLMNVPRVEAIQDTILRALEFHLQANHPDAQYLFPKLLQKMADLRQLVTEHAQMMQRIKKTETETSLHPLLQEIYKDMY

Read-out in assay [13]: Intercellular Adhesion Molecule 1 (ICAM1), ICAM1 (gene 3383)
Description: BSK_3C_ICAM1: BioMAP Diversity Plus: 3C Assay for Intercellular Adhesion Molecule 1 (ICAM1) Biomarker Activity (AID 2283003). Particulars: primary human endothelial cells (HUVEC); actives raise or lower the signal. Summed up:
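Human vascular endothelial primary cells, 3C conditions, 24 h treatment. ICAM-1 by ELISA.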

Assay [14] is described as follows: BSK_3C_Proliferation: Cell Proliferation Assessment in the BioMAP Diversity Plus: 3C Assay (AID 2283006).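 On AC50: potency may reflect either rise or fall in cell number versus DMSO.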 Particulars: primary human endothelial cells (HUVEC). An outline of the steps:
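Proliferation of human vascular endothelial primary cells after 48 h dosing, quantified as SRB-stained protein at 560 nm relative to DMSO.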

For assay [15], the target named is Nuclear receptor subfamily 1 group I member 2 (Homo sapiens) (UniProt O75469). Description: ATG_PXR_TRANS: Attagene TRANS-FACTORIAL HepG2 Assay for human Pregnane X Receptor (PXR) (AID 2283008; active means hit-call score of the fitted dose curve at least 0.9, where 1 is the maximum). Summed up:
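Fluorescence intensity of FAM-labelled, HpaI-digested reporter amplicons, separated by capillary electrophoresis, quantifies induction. HepG2 cells with PXR-Gal4 trans-reporter system were exposed 24 h; DMSO defines baseline.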

Assay [16] concerns the target Peroxisome proliferator-activated receptor gamma (Homo sapiens) (UniProt P37231). Put plainly: ATG_PPARg_TRANS: Attagene TRANS-FACTORIAL HepG2 Assay for human Peroxisome Proliferator-activated Receptor-gamma (PPARg) (AID 2283007; active means hit-call score of the fitted dose curve at least 0.9, where 1 is the maximum). Summed up:
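Liver-derived HepG2 cells expressing an exogenous NR-Gal4 chimera alongside GAL4-UAS reporter genes; 24 h exposure. Fluorescence of reporter RT-PCR products, separated by capillary electrophoresis, gives mRNA induction relative to DMSO.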

Assay [17] concerns the target human Retinoic Acid Receptor beta (RARb), RARB (gene 5915) (UniProt P10826). Description: ATG_RARb_TRANS: Attagene TRANS-FACTORIAL HepG2 Assay for human Retinoic Acid Receptor beta (AID 2283004; active means hit-call score of the fitted dose curve at least 0.9, where 1 is the maximum). Summed up:
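Readout is reporter mRNA induction: RNA reverse-transcribed, PCR-amplified, FAM-labelled, HpaI-cut and resolved by capillary electrophoresis. Transiently transfected HepG2 cells carrying exogenous NR–Gal4 chimeras were dosed for 24 h; activity fitted upward relative to DMSO.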

The target of assay [18] is Retinoic acid receptor alpha (Homo sapiens) (UniProt P10276). Description: ATG_RARa_TRANS: Attagene TRANS-FACTORIAL HepG2 Assay for human Retinoic Acid Receptor alpha (RARa) (AID 2283005; active means hit-call score of the fitted dose curve at least 0.9, where 1 is the maximum). An outline of the steps: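 Reporter transcripts, measured by RT-PCR with fluorescent labeling and capillary electrophoresis after 24 h dosing, reflect activity of an exogenous human RARa–GAL4 fusion in transiently transfected HepG2. Fitted for increase relative to DMSO.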
Chain of Retinoic acid receptor alpha (Homo sapiens) (P10276 whole entry, looked up, the tested form may be a part): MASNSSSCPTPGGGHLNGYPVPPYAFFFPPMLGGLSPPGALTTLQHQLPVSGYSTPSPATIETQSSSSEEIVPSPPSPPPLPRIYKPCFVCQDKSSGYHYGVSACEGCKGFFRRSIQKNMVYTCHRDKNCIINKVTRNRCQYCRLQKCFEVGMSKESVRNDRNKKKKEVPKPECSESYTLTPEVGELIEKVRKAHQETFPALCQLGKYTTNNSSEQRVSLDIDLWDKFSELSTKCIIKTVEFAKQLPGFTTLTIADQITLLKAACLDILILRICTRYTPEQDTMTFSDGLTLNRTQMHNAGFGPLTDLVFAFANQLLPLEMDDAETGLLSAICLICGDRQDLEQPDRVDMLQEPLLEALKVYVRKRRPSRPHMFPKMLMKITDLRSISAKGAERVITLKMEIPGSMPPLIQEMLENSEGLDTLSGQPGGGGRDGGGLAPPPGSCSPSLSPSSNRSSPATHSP

Assay [19] can be described thus: BSK_4H_Eotaxin3: BioMAP Diversity Plus: 4H Assay for Eotaxin 3 Biomarker Activity (AID 2283000).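 Further: CCL26 protein level quantified by ELISA in parallel with SRB cytotoxicity check.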 Particulars: primary human endothelial cells (HUVEC); actives raise or lower the signal. Summed up:
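Readout is Eotaxin-3 (CCL26) level by ELISA in primary human umbilical vein endothelial cells harvested 24 h after chemical exposure; activity fitted in both directions against DMSO control.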

Records with an inconclusive call do not appear. The source made the active and inactive calls. How the source made its calls, unless noted: active means hit-call score of the fitted dose curve at least 0.9, where 1 is the maximum; inactive means score below 0.9.

Chain of Nuclear receptor subfamily 1 group I member 2 (Homo sapiens) (O75469 whole entry, looked up, the tested form may be a part): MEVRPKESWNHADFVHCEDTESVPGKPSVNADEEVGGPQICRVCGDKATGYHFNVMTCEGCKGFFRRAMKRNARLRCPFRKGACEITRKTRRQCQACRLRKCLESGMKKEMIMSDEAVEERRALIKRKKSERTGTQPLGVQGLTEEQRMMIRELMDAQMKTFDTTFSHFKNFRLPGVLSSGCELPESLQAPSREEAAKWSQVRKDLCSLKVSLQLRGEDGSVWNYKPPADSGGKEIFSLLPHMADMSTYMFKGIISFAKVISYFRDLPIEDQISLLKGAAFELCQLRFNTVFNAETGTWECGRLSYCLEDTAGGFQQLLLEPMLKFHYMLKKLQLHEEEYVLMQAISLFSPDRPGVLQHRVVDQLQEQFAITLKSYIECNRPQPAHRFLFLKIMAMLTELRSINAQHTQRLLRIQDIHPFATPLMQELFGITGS
Chain of Myc proto-oncogene protein (Homo sapiens) (P01106 whole entry, looked up): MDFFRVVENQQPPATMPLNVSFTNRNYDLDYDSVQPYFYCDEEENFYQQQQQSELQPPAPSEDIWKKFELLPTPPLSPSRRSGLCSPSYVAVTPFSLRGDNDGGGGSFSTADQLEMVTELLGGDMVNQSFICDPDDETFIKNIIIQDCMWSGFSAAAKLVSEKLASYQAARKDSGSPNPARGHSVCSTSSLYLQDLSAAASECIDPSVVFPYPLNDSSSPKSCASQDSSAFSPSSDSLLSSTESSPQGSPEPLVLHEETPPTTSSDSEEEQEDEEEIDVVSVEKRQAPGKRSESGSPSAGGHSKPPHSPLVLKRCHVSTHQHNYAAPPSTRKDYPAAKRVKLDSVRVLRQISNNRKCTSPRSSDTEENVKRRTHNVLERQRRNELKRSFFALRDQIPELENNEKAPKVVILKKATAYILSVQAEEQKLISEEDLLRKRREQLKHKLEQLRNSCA
Chain of human Retinoic Acid Receptor beta (RARb), RARB (gene 5915) (P10826 whole entry, looked up, the tested form may be a part): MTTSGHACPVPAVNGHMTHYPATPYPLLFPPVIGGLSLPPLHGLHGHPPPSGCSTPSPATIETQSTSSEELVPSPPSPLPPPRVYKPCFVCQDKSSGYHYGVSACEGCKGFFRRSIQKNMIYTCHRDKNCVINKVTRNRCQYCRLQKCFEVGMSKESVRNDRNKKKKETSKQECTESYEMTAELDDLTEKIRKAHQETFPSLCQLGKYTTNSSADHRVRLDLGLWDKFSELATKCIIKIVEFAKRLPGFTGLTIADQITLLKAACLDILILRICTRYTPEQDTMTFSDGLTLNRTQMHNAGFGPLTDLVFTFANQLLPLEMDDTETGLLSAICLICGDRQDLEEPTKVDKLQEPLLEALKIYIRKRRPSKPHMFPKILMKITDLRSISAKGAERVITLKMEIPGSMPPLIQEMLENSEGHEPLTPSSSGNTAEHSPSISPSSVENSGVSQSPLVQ
Chain of human Peroxisome Proliferator-activated Receptor alpha (PPARa), PPARA (gene 5465) (Q07869 whole entry, looked up, the tested form may be a part): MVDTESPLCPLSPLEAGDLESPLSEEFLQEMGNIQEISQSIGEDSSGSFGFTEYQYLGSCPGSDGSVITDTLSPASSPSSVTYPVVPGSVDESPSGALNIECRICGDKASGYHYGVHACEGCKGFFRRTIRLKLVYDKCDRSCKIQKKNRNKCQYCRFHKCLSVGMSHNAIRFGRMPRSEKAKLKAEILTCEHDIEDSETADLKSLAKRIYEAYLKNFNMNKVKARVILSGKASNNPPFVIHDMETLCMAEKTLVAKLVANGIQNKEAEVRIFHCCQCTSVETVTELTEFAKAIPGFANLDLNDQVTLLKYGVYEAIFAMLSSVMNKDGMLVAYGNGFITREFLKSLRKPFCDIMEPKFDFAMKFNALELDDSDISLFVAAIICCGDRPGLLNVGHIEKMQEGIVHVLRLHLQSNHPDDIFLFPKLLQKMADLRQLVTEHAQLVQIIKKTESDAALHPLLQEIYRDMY
Chain of Nuclear respiratory factor 1 (Homo sapiens) (Q16656 whole entry, looked up): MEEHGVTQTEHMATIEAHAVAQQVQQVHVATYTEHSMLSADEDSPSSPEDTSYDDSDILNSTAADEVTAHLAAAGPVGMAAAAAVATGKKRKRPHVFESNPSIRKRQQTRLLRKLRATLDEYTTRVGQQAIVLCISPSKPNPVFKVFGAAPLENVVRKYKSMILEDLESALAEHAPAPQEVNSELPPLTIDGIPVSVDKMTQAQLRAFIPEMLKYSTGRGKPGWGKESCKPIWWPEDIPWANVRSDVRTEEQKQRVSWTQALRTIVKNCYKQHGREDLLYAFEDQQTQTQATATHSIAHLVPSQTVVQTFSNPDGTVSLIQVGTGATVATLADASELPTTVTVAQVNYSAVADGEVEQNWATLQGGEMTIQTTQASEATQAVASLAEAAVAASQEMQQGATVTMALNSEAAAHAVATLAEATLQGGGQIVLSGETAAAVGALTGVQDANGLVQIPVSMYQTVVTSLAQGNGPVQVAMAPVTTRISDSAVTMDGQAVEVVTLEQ
Chain of Peroxisome proliferator-activated receptor gamma (Homo sapiens) (P37231 whole entry, looked up, the tested form may be a part): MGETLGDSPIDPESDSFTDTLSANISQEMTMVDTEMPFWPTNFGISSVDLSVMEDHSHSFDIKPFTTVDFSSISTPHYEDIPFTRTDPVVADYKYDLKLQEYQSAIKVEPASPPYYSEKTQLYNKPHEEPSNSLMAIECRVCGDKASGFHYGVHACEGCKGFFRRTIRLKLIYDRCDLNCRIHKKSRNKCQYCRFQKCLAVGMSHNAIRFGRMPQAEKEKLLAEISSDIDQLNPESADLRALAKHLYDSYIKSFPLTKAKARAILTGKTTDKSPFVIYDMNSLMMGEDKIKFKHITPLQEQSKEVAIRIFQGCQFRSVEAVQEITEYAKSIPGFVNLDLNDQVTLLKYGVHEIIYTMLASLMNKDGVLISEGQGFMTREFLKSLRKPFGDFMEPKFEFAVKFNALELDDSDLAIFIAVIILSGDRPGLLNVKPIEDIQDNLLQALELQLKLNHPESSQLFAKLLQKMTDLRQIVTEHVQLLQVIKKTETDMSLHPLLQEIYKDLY

As usually defined, the AC50 is the concentration at which the activity in the assay is half-maximal. For `Oc1ccc(-c2ccccc2)cc1`, the molecule was classed as inactive in [1], in assay [2], in assay [4], in assay [9], in assay [10] and in assay [11]. Moreover, the outcome in assay [12], in [13], in [14] and in [15] was inactive. Also, the AC50 is 176 µM (active) in assay [3]; 100 µM (active) in assay [5]; 73.8 µM (active) in assay [6]; 27.9 µM (active) in assay [7]; 20 µM (active) in [8].

Take `Clc1nc(Cl)nc(Cl)n1`: the molecule was called inactive in assay [1], in assay [2], in assay [3], in assay [4], in [5] and in [6]. In addition, the molecule was classed as inactive in assay [7], in [11], in [12] and in [16].

Take `[O-][Cl+2]([O-])O`: the molecule was classed as inactive in assay [1], in [2], in assay [3], in [4], in [5] and in [6]. The result in assay [7] was inactive.

As to `CN(C)N=O`, the molecule was classed as inactive in assay [1], in [2], in [3], in assay [4], in assay [5] and in assay [6]. Besides, the molecule was classed as inactive in assay [7], in assay [8], in assay [9], in assay [10], in assay [11] and in [14]. Moreover, in assay [15], the molecule was classed as inactive.

With `C[C@H]1O[C@@H](O[C@H]2[C@@H](O)C[C@H](O[C@H]3[C@@H](O)C[C@H](O[C@H]4CC[C@@]5(C)[C@H](CC[C@@H]6[C@@H]5CC[C@]5(C)[C@@H](C7=CC(=O)OC7)CC[C@]65O)C4)O[C@@H]3C)O[C@@H]2C)C[C@H](O)[C@@H]1O`, the call in assay [1], in assay [4], in assay [5], in [7] and in assay [12] was inactive. The AC50 in [2] was 0.171 µM (active); in [3], 23.9 µM (active); in assay [6] it was 0.592 µM (active); in assay [11] it was 0.0564 µM (active).

Regarding `CC(C)(c1ccccc1)c1ccc(O)c(C(C)(C)c2ccccc2)c1`, the AC50 was 6.39 µM (active) in assay [1]; 8.31 µM (active) in assay [2]; 8.81 µM (active) in assay [4]; 7.97 µM (active) in assay [5]; 1.76 µM (active) in [6]; 11.7 µM (active) in assay [8]. For the same molecule, the AC50 in [9] was 9.74 µM (active); in [10], 9.15 µM (active); in assay [13], 11.1 µM (active); in assay [14], 6.91 µM (active); in assay [15], 0.148 µM (active). Further, the molecule was called inactive in assay [3], in assay [7], in assay [12], in assay [17], in assay [18] and in assay [16].

On to `O=c1[nH]c(=O)[nH]c(=O)[nH]1`, for which the outcome in [1], in assay [2], in assay [3], in assay [4], in [5] and in assay [6] was inactive. Moreover, the outcome in [7], in [8], in [9], in assay [10], in assay [11] and in assay [12] was inactive. The result in assay [13], in assay [17], in assay [18], in [14], in assay [16] and in [15] was inactive.

On to `CC(C)CCCCCCOC(=O)c1ccccc1C(=O)OCCCCCCC(C)C`, for which the molecule was classed as inactive in assay [1], in assay [2], in [3], in [4], in assay [5] and in assay [6]. The result in assay [7], in [8], in assay [9], in [10], in assay [19] and in [11] was inactive. The molecule was called inactive in assay [12], in assay [13] and in assay [14]. In addition, the AC50 in [15] is 1.84 µM (active).
